This note sets out measurements from PubChem BioAssay (NCATS).

Inconclusive results are not listed. Where a call stands in place of a potency, no number is given. Calls of active or inactive are those of the source. The call rests on the fitted dose curve; in most records, active means well fitted inhibition curve with a large enough effect; inconclusive means small, poorly fitted or top-dose-only effect; inactive means flat fitted curve, though single readings scatter.
Potency means the concentration at half of the fitted maximal effect.

For one assay, the system named is SC27B. Briefly: qHTS profiling for inhibitors of Plasmodium falciparum proliferation (AID 504749). Further: nearly all actives have a fitted effect of over 60% in size. The note with it: P. falciparum in erythrocytes, SYBR Green DNA, 72 h; series mostly up to 28.7 µM. A digest of the protocol:
(§1)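 Quantitative HTS: compounds pinned into medium, infected erythrocytes added (0.3% parasitemia, 2.5% hematocrit), 72 h culture at 37 C under 5% CO2. Saponin/Triton lysis with SYBR Green I, overnight RT, then fluorescence read.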
(qHTS replaces the single test concentration by a dilution series.)
`CCC(C(=O)OCCOCCN(CC)CC)c1ccccc1` (stereo not given): the Potency result was “inactive”.
On the same count and under the same terms, to `O=C(NC1CCN(CCc2c[nH]c3ccccc23)CC1)c1ccccc1` belongs “inactive”; to `NC(=O)C1(N2CCCCC2)CCN(CCCC(=O)c2ccc(F)cc2)CC1`, “inactive”.
For the compound `Cc1ccc2c(Br)cc(Br)c(O)c2n1`, the Potency was 11.2 µM (active).
Turning to `CN1CCC(OC(c2ccccc2)c2ccccc2)CC1`, the Potency entry was “inactive”.
The same measure, in the same setting: to `Cc1cc2c(OCC(CNC(C)(C)C)OC(=O)c3ccccc3)cccc2[nH]1` (stereo not given) belongs “inactive”; to `Cc1cccc(C)c1NC(=O)CN1CCCCCC1`, “inactive”.
On the same count and under the same terms, to `CC(=O)NCCCCCC(=O)O` belongs “inactive”.
On to `CCc1ccc(C(=O)C(C)CN2CCCCC2)cc1` (stereo not given), for which the Potency result was “inactive”.
As for `COc1ccc2c(c1)c1c3n2CCN(C)C3=NCC1`, the Potency result was “inactive”.
The same measure, in the same setting: the result for `CO[C@]12C[C@@H](COC(=O)c3cncc(Br)c3)CN(C)[C@@H]1Cc1cn(C)c3cccc2c13` reads “inactive”.

The subject of the next assay is TAB109. The assay is described as above. As to conditions: P. falciparum in erythrocytes, SYBR Green DNA, 72 h; series mostly up to 28.7 µM. The essentials: as §1
As to `C[N+]1(C)CCC(=C(c2ccccc2)c2ccccc2)CC1`, the Potency entry was “inactive”.
Take `CCN(CC)CCOC(=O)C1(c2ccccc2)CCCC1`: the Potency entry was “inactive”.
Regarding `CCC(CC)(CC(=O)Nc1cccc(/C=C/c2nc(C3CCC3)cs2)c1)C(=O)O`, the Potency result was “inactive”.
As to `CN1CCN(C2=Nc3cc(F)ccc3Cc3ccccc32)CC1`, the Potency result is “inactive”.
Still for that read-out and setting: the result for `COc1ccc(C(=O)c2ccccc2O)c(O)c1` reads “inactive”.
Still for that read-out and setting: the result for `C#C[C@]1(OC(C)=O)CC[C@H]2[C@@H]3CCC4=C/C(=N/O)CC[C@@H]4[C@H]3CC[C@@]21CC` reads “inactive”; that for `COc1cc([C@H]2Oc3cc([C@H]4Oc5cc(O)cc(O)c5C(=O)[C@@H]4O)ccc3O[C@@H]2CO)ccc1O`, “inactive”; that for `Cc1ncc(CO)c(C=O)c1O`, “inactive”.
`O=C(O)CCc1nc2ccccc2[nH]1`: the Potency entry is “inactive”.
Regarding `CCNC(=O)NCc1cccc(Cl)c1`, the Potency result is “inactive”.
On the same count and under the same terms, the result for `CCOc1ccccc1OCCN[C@H](C)Cc1ccc(OC)c(S(N)(=O)=O)c1` reads “inactive”.
Still for that read-out and setting: to `CCOC(=O)Nc1ccc2c(c1)N(C(=O)CCN1CCOCC1)c1ccccc1S2` belongs “inactive”.
Regarding `CC[N+](C)(CC)CCOC(=O)C(O)(c1ccccc1)C1CCCCC1` (stereo not given), the Potency result is “inactive”.
Still for that read-out and setting: to `CC(C)=CCOc1ccc(/C=C/C(=O)c2ccc(OCC=C(C)C)cc2OCC(=O)O)cc1` belongs “inactive”.
Regarding `O=C(CN1CCN(Cc2ccc3c(c2)OCO3)CC1)N1c2ccccc2Sc2ccccc21`, the Potency is 3.55 µM (active).
For `Cc1cccc(C)c1NC(=O)CN1CCCCCC1`, the Potency entry is “inactive”.
With `CC(=O)NCCCCCC(=O)O`, the Potency result was “inactive”.
On to `CCc1ccc(C(=O)C(C)CN2CCCCC2)cc1` (stereo not given), for which the Potency result is “inactive”.
The same measure, in the same setting: to `COc1ccc2c(c1)c1c3n2CCN(C)C3=NCC1` belongs “inactive”.
